Measured values: PubChem BioAssay AID624304 (Sanford-Burnham Center for Chemical Genomics, 2012)
About 1,800 (0.5%) of roughly 360,000 compounds were called active. What follows is part of a selection rich in actives, with near analogues and random picks from the rest. Unmarked numbers belong to inactive results.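 The calls were made as follows: active = interference check ratio from 0.5 to 1.5 plus GFP to RFP signal ratio inhibition reaching or exceeding a fixed threshold (cut at about 30% in these data, passing the limit was not always enough); inactive = the rest.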

Test: suppressors of acrylamide-induced Pgst-4::GFP reporter in worms, primary screen, SKN-1 inhibitor project, whole organism, uHTS, GFP/RFP fluorescence ratio, strain VP596 (AID 624304)
Details: C. elegans VP596 Pgst-4::GFP/RFP ratio, 24 h, at 21.8 µM, hits give high values

SMILES | inhibition
COc1cc(OC)c(C(=O)NNC(=O)c2ccccc2-n2cccc2)cc1OC | -9.97%
CC(Sc1nncn1C)C(=O)NCCC1=CCCCC1 (stereo unspecified) | -8.96%
O=C(N/N=C\c1cccc(Br)c1)c1ccccc1-n1cccc1 | 49.3% (active)
CC(=O)N(CN1C(=O)C2CC=CCC2C1=O)c1cccc(Cl)c1 (stereo unspecified) | 36.1% (active)
Cc1cc(C)cc(N(CC(=O)Nc2c(C)n(C)n(-c3ccccc3)c2=O)S(C)(=O)=O)c1 | -7.93%
CCCNC(=O)C1CC(=O)N(c2ccc(OCc3ccccc3)cc2)C1 (stereo unspecified) | 5.65%
Cc1onc(-c2ccccc2Cl)c1C(=O)N(Cc1ccc(N(C)C)cc1)C(C)C | -21.5%
CCCC1C(=O)N2C(N(C)C)=Nc3ccc(C)cc3N2C1=O (stereo unspecified) | 11.9%
C=C(C)c1cccc(C(C)(C)NC(=O)NCCN(CC)CC)c1 | -10.6%
CCn1nccc1C(=O)Nc1ccc(Cl)c(Cl)c1 | 44.5% (active)
CCN(CC)C(=O)CSc1nc2ccccc2o1 | 0.512%
CN=C1C=C/C(=N/N=c2\ccn(O)cc2C)C=C1C | 41.1% (active)
CCC(Cc1ccccc1)NS(=O)(=O)c1ccc2c(c1)NC(=O)CS2 (stereo unspecified) | -5.64%
COc1ccccc1OCC(=O)OCn1c(SC)nnc(C)c1=O | 5.86%
c1ccc2c(c1)OCCOCCOCCO2 | 2.75%
Cc1cc(N)n(-c2ccc(S(=O)(=O)N3CCCC3)cc2[N+](=O)[O-])n1 | -11.2%
CC(C)Sc1nc(N)nc2c1ncn2C1OC(CO)C(O)C1O (stereo unspecified) | 8.48%
CC(=O)Nc1ccc(NC(=O)CSc2nnc(COc3ccccc3C)n2CC2CCCO2)cc1 (stereo unspecified) | -7.59%
Cc1ccc(-c2nc(-c3ccncc3)no2)c(C)c1 | 37% (active)
COc1cc2[nH]c(=S)n(Cc3ccc(F)cc3)c(=O)c2cc1OC | -0.963%
C=CCC1(C#N)C(=S)NC(C)=C(C(=O)OCC)C1c1ccccc1 (stereo unspecified) | 20.2%

SMILES | inhibition
CCCn1c(N)c(C(=O)CSc2nnc3n2CCCCC3)c(=O)[nH]c1=O | 9.24%
CC1Cc2ccccc2N1S(=O)(=O)c1cccc(C(=O)OCC(=O)N2CCOCC2)c1 (stereo unspecified) | 17.4%
CCc1ccc2c(c1)C1(NN=C(c3ccccc3)S1)C(=O)N2 (stereo unspecified) | 4.61%
Fc1ccc(COc2cccc(-c3n[nH]c(=S)o3)c2)cc1 | -1.11%
Cc1ccc(C)c(S(=O)(=O)N2CC(=O)Nc3ccccc32)c1 | -15.3%
CCN(CC)c1ccc2oc(=O)c(C)nc2c1 | 40.8% (active)
O=C(NC(c1ccc(-c2ccccc2)cc1)c1cnccn1)C1CCN(CCOc2ccc(Cl)cc2Cl)CC1 (stereo unspecified) | 39.3% (active)
COC(=O)c1ccc2nc(-c3cccc(Br)c3)c(Cc3ccccc3C(F)(F)F)n2c1 | -9.35%
CCn1cnc2scc(-c3ccc(C)c(C)c3)c2c1=O | 9.07%
O=C1/C(=C/c2cccs2)CCC1C1CCCC1 (stereo unspecified) | 41.6% (active)
CC[n+]1c(C)n(-c2ccccc2)c2ccc(NC(C)=O)cc21 | -12.4%
COc1ccccc1Cn1c(C)nnc1-c1cnn(C)c1N | 10.4%
Cc1c(C(=O)NCCN2CCOCC2)sc2nc(-c3ccc(F)cc3)cn12 | 5.89%
Cc1nnsc1C(=O)N/N=C/c1cccc(C(F)(F)F)c1 | 6.82%
COCCn1c(SCc2nc3cc(OC)c(OC)cc3c(=O)[nH]2)nnc1-c1ccncc1 | 13.8%
O=C(Nc1cc(F)ccc1F)c1ccc2c(=O)n3c(nc2c1)CCC3 | -4.08%
CCO[C@@H]1OC(C(=O)NCc2nc3ccccc3[nH]2)=C[C@H](C2CCCCC2)[C@H]1CCCO | 7.19%
Oc1ccc(N=Nc2nccs2)c(O)c1 | 40.3% (active)
Fc1cccc(CSc2nnc3ccc(-c4ccncc4)nn23)c1 | -27.4%
CCCCOc1ccc(N(CC(=O)NC(C)C)C(=O)CCC(=O)Nc2ccccn2)cc1 | -1.05%
CCCc1ccc(S(=O)(=O)N2CCN(C(=O)c3cc(C)on3)CC2)cc1 | 12.9%

SMILES | inhibition
Fc1ccccc1OCCSc1nc2ccccc2o1 | 36.2% (active)
CN1CN(C)c2ccc([N+](=O)[O-])c3cccc1c23 | 38.8% (active)
CCN(CC)P(=O)(/C(Cl)=C\Nc1c(C)n(C)n(-c2ccccc2)c1=O)N(CC)CC | 38.6% (active)
CC(=O)Nc1ccc(NC(=O)[C@@H](NC(=O)c2cccc(C)c2)C(C)C)cc1 | 12.9%
Cc1cc2c(=O)n(CC(=O)NCC(=O)Nc3ccc(C(C)C)cc3)cnc2s1 | -0.0427%
CCC(C)NC(=O)c1cc(Cl)ccc1OC (stereo unspecified) | 3.09%
COCCn1c(=NC(=O)c2ccccc2[N+](=O)[O-])sc2cc(S(C)(=O)=O)ccc21 | 0.193%
CC(C)CN1CC(C)C(=O)N(c2ccccc2)C1=S (stereo unspecified) | 6.3%
N/C(Cc1ccc([N+](=O)[O-])cc1)=N\OC(=O)COc1ccc2ccccc2c1 | -1.15%
CC(=O)Nc1cnc(-c2ccc(O)cc2C)cn1 | -1.38%
CC(=O)N1CCN(c2ccc(NCc3ccc(C(C)C)cc3)cc2)CC1 | 36.1% (active)
O=C(O)CCCN1C(=O)c2ccccc2Sc2ncccc21 | 45.5% (active)
Cc1nc2c(-c3ccc(F)cc3)c(C)nn2c(C)c1CCC(=O)N1CCN(c2ccccn2)CC1 | -5.8%
O=C(Nc1ccc2c(c1)CCC2)c1ccc(Br)s1 | 9.29%
C=CC[C@@H](CC(=O)NCCO)C(=O)N[C@H](C)COC(=O)[C@@H](CC=C)CC(=O)OC(C)(C)C | 4%
COc1ccc(C)cc1NC(=O)c1[nH]c(C)c(C(C)=O)c1C | -2.27%
CCOc1ccc(OCC)c(NC(=O)CN(C)S(=O)(=O)c2cccc3nsnc23)c1 | 27.2%
CC1CCN(c2oc(-c3ccccc3F)nc2C#N)CC1 | 35.4% (active)
O=Cc1c(NCCCN2CCCC2=O)c2ccccc2[nH]c1=O | 19.6%
